PubChem BioAssay (EPA / NIEHS)
The source made the active and inactive calls. How the source made its calls: active means hit-call score of the fitted dose curve at least 0.9, where 1 is the maximum; inactive means score below 0.9.

Assays:
[1] = read-out: Thrombomodulin, THBD (gene 7056); test: BSK_CASM3C_Thrombomodulin: BioMAP Diversity Plus: CASM3C Assay for Thrombomodulin Biomarker Activity (AID 2283051); conditions: primary human coronary artery smooth muscle cells; actives raise or lower the signal;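 further: thrombomodulin protein level measured by ELISA 24 h after dosing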
[2] = read-out: Tissue Factor, F3 (gene 2152); test: BSK_CASM3C_TissueFactor: BioMAP Diversity Plus: CASM3C Assay for Tissue Factor Biomarker Activity (AID 2283052); conditions: primary human coronary artery smooth muscle cells; actives raise or lower the signal;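 further: cell surface tissue factor protein level read by ELISA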
[3] = read-out: Interferon-gamma inducible Protein 10 (IP10), CXCL10 (gene 3627); test: BSK_hDFCGF_IP10: BioMAP Diversity Plus: hDFCGF Assay for Interferon-gamma inducible Protein 10 (IP10) Biomarker Activity (AID 2283053); conditions: primary human foreskin fibroblasts; actives raise or lower the signal
Procedure, shortened: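 IP-10 levels, quantified by ELISA, are taken from human foreskin fibroblast cultures 24 h after chemical treatment, with DMSO serving as negative control and baseline for bidirectional analysis.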

[4] = read-out: Urokinase-type plasminogen activator receptor (uPAR), PLAUR (gene 5329); test: BSK_CASM3C_uPAR: BioMAP Diversity Plus: CASM3C Assay for Urokinase-type plasminogen activator receptor (uPAR) Biomarker Activity (AID 2283054); conditions: primary human coronary artery smooth muscle cells; actives raise or lower the signal;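 further: cell-surface uPAR protein level quantified by ELISA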
[5] = read-out: Vascular cell adhesion molecule 1 (VCAM1), VCAM1 (gene 7412); test: BSK_CASM3C_VCAM1: BioMAP Diversity Plus: CASM3C Assay for Vascular cell adhesion molecule 1 (VCAM1) Biomarker Activity (AID 2283055); conditions: primary human coronary artery smooth muscle cells; actives raise or lower the signal;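 further: VCAM-1 protein level quantified by ELISA on the cells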
[6] = read-out: Collagen III, COL3A1 (gene 1281); test: BSK_hDFCGF_CollagenIII: BioMAP Diversity Plus: hDFCGF Assay for Collagen III Biomarker Activity (AID 2283056); conditions: primary human foreskin fibroblasts; actives raise or lower the signal
Procedure, shortened: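 Human foreskin fibroblast primary cultures sampled 24 h after dosing; Collagen III quantified by ELISA. Signal fitted bidirectionally against DMSO baseline.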

[7] = read-out: Epidermal growth factor receptor (EGFR), EGFR (gene 1956); test: BSK_hDFCGF_EGFR: BioMAP Diversity Plus: hDFCGF Assay for Epidermal growth factor receptor (EGFR) Biomarker Activity (AID 2283057); conditions: primary human foreskin fibroblasts; actives raise or lower the signal
Procedure, shortened: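 Measured by ELISA: EGFR levels on primary human foreskin fibroblasts 24 h after chemical treatment, analysed relative to DMSO with bidirectional fitting.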

[8] = read-out: Interleukin-8 (IL8), CXCL8 (gene 3576); test: BSK_hDFCGF_IL8: BioMAP Diversity Plus: hDFCGF Assay for Interleukin-8 (IL8) Biomarker Activity (AID 2283058); conditions: primary human foreskin fibroblasts; actives raise or lower the signal
Procedure, shortened: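 Primary human foreskin fibroblasts (hDFCGF system) dosed with chemical; IL-8 measured by ELISA 24 hours later. Bidirectional curve fitting relative to DMSO baseline; cytotoxicity tracked in parallel cultures by SRB total protein staining.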

[9] = BSK_hDFCGF_Proliferation: Cell Proliferation Assessment in the BioMAP Diversity Plus: hDFCGF Assay (AID 2283059); conditions: primary human foreskin fibroblasts;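 further: curves fitted for both rise and fall of signal versus DMSO baseline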
Procedure, shortened: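 Sub-confluent human foreskin fibroblast cultures receive test chemical […]. Relative cell number is quantified by sulforhodamine B staining (0.1%, after 10% TCA fixation) at 560 nm, with bidirectional fitting referenced to DMSO.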

[10] = read-out: Macrophage colony-stimulating factor (MCSF), CSF1 (gene 1435); test: BSK_hDFCGF_MCSF: BioMAP Diversity Plus: hDFCGF Assay for Macrophage colony-stimulating factor (MCSF) Biomarker Activity (AID 2283060); conditions: primary human foreskin fibroblasts; actives raise or lower the signal
Procedure, shortened: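 Human foreskin fibroblast primary cultures; M-CSF measured by ELISA 24 hours after chemical dosing. Bidirectional fitting relative to DMSO, with overt cytotoxicity tracked by parallel SRB total-protein staining (0.1% SRB, 10% TCA fixation, 560 nm).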

[11] = read-out: TIMP metallopeptidase inhibitor 1 (TIMP1), TIMP1 (gene 7076); test: BSK_hDFCGF_TIMP1: BioMAP Diversity Plus: hDFCGF Assay for TIMP metallopeptidase inhibitor 1 (TIMP1) Biomarker Activity (AID 2283062); conditions: primary human foreskin fibroblasts; actives raise or lower the signal
Procedure, shortened: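 Human foreskin fibroblast primary cultures dosed for 24 h; secreted/surface TIMP-1 quantified by ELISA. Bidirectional curve fitting against DMSO baseline; cytotoxicity tracked in parallel cultures by SRB total-protein staining.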

[12] = read-out: Matrix Metallopeptidase 1 (MMP1), MMP1 (gene 4312); test: BSK_hDFCGF_MMP1: BioMAP Diversity Plus: hDFCGF Assay for Matrix Metallopeptidase 1 (MMP1) Biomarker Activity (AID 2283064); conditions: primary human foreskin fibroblasts; actives raise or lower the signal
Procedure, shortened: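 Primary human foreskin fibroblasts in the hDFCGF system were dosed with test chemical, and MMP1 was measured by ELISA 24 h later. Values come from bidirectional curve fitting against the DMSO baseline.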

[13] = read-out: Vascular cell adhesion molecule 1 (VCAM1), VCAM1 (gene 7412); test: BSK_hDFCGF_VCAM1: BioMAP Diversity Plus: hDFCGF Assay for Vascular cell adhesion molecule 1 (VCAM1) Biomarker Activity (AID 2283065); conditions: primary human foreskin fibroblasts; actives raise or lower the signal;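 on AC50: VCAM-1 protein level quantified by ELISA after 24 h chemical exposure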
Procedure, shortened: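 Human foreskin fibroblast primary cells dosed with chemical, VCAM-1 measured by ELISA at 24 h. Bidirectional curve fitting relative to DMSO as negative control/baseline.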

[14] = read-out: Plasminogen activator inhibitor-1 (PAI1), SERPINE1 (gene 5054); test: BSK_hDFCGF_PAI1: BioMAP Diversity Plus: hDFCGF Assay for Plasminogen activator inhibitor-1 (PAI1) Biomarker Activity (AID 2283066); conditions: primary human foreskin fibroblasts; actives raise or lower the signal
Procedure, shortened: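 PAI-1 levels, determined by ELISA, served as the endpoint in human foreskin fibroblast cultures exposed to compound for 24 h, with DMSO as baseline.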

[15] = read-out: Intercellular Adhesion Molecule 1 (ICAM1), ICAM1 (gene 3383); test: BSK_KF3CT_ICAM1: BioMAP Diversity Plus: KF3CT Assay for Intercellular Adhesion Molecule 1 (ICAM1) Biomarker Activity (AID 2283067); conditions: primary human keratinocytes with fibroblasts; actives raise or lower the signal
Procedure, shortened: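 Human keratinocyte–foreskin fibroblast co-culture was treated for 24 h. Cell-surface ICAM-1 was quantified by ELISA, fitted bidirectionally relative to DMSO. Cytotoxicity was checked in parallel cultures by SRB total-protein staining.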

[16] = read-out: Interferon-gamma inducible Protein 10 (IP10), CXCL10 (gene 3627); test: BSK_KF3CT_IP10: BioMAP Diversity Plus: KF3CT Assay for Interferon-gamma inducible Protein 10 (IP10) Biomarker Activity (AID 2283068); conditions: primary human keratinocytes with fibroblasts; actives raise or lower the signal
Procedure, shortened: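 ELISA read-out of IP-10 after 24 h chemical dosing of human skin primary co-culture (keratinocytes, foreskin fibroblasts). Gain or loss of signal relative to DMSO, bidirectional curve fit.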

[17] = BSK_KF3CT_SRB: Viability Assessment in the BioMAP Diversity Plus: KF3CT Assay (AID 2283069); conditions: primary human keratinocytes with fibroblasts;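 further: total protein by sulforhodamine B staining as a cytotoxicity measure; read 24 h after compound addition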
Procedure, shortened: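 Human primary keratinocyte plus foreskin fibroblast co-culture exposed to chemicals for 24 h. Total protein measured by 0.1% sulforhodamine B staining after 10% TCA fixation, read at 560 nm; bidirectional fitting versus DMSO baseline.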

[18] = read-out: Interleukin-1 alpha (IL1a), IL1A (gene 3552); test: BSK_KF3CT_IL1a: BioMAP Diversity Plus: KF3CT Assay for Interleukin-1 alpha (IL1a) Biomarker Activity (AID 2283070); conditions: primary human keratinocytes with fibroblasts; actives raise or lower the signal
Procedure, shortened: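 Human keratinocyte plus foreskin fibroblast primary co-culture, sampled 24 h after chemical dosing. IL-1a measured by ELISA; responses fitted bidirectionally against DMSO baseline (negative control), so gain or loss of signal both count.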

Measured: AC50

CCCN(CCC)c1c([N+](=O)[O-])cc(C(F)(F)F)cc1[N+](=O)[O-]
inactive: [1] | [2] | [4] | [5] | [6] | [7] | [8] | [11] | [15] | [17] | [18]
active: [3] 15.2 µM | [9] 29.6 µM | [10] 28.6 µM | [12] 4.1 µM | [13] 7.77 µM | [14] 29.4 µM | [16] 28.8 µM

CCC(C)(C)C(=O)OC1=C(c2ccc(Cl)cc2Cl)C(=O)OC12CCCCC2
inactive: [2] | [4] | [5]
active: [1] 10.5 µM | [3] 10.3 µM | [6] 5.74 µM | [7] 5.45 µM | [8] 11 µM | [9] 4.67 µM | [10] 5.55 µM | [11] 5.42 µM | [12] 7.8 µM | [13] 9.68 µM | [14] 6.68 µM | [15] 29.5 µM | [16] 29.9 µM | [17] 31.9 µM | [18] 31.1 µM

N#Cc1c(Cl)c(Cl)c(Cl)c(C#N)c1Cl
active: [3] 0.148 µM | [4] 5.03 µM | [5] 1.62 µM | [6] 0.148 µM | [8] 1.1 µM | [9] 0.148 µM | [10] 1.11 µM | [11] 2.58 µM | [12] 0.986 µM | [13] 1.08 µM | [14] 0.615 µM | [15] 0.786 µM | [16] 0.585 µM | [17] 1.49 µM | [18] 1.5 µM
inactive: [1] | [7]

CC(C)(C)C(O)C(Oc1ccc(Cl)cc1)n1cncn1 (stereo unspecified)
inactive: [1] | [2] | [3] | [4] | [5] | [6] | [7] | [8] | [10] | [11] | [12] | [13] | [14] | [15] | [16] | [17] | [18]

Cc1cc(C)nc(NC(=O)NS(=O)(=O)c2ccccc2C(=O)OC2COC2)n1
inactive: [1] | [2] | [3] | [4] | [5] | [6] | [7] | [8] | [9] | [10] | [11] | [12] | [13] | [14] | [15] | [16] | [17] | [18]

COC(=O)c1ccccc1S(=O)(=O)NC(=O)Nc1nc(C)nc(OC)n1
inactive: [1] | [2] | [3] | [4] | [5] | [6] | [7] | [8] | [9] | [10] | [11] | [12] | [13] | [14] | [15] | [16] | [17] | [18]
